# Results from the supplement of paper PMC3334620.
# Over roughly 33,000 sequences, “E-score (-0.5 to 0.5)” has its median near -0.015; the highest 2% begin near 0.3. The sample as a whole holds a higher share of the highest values than the screen did.
# Target: T1, Abf1 (UniProt P14164)
# T1 sequence: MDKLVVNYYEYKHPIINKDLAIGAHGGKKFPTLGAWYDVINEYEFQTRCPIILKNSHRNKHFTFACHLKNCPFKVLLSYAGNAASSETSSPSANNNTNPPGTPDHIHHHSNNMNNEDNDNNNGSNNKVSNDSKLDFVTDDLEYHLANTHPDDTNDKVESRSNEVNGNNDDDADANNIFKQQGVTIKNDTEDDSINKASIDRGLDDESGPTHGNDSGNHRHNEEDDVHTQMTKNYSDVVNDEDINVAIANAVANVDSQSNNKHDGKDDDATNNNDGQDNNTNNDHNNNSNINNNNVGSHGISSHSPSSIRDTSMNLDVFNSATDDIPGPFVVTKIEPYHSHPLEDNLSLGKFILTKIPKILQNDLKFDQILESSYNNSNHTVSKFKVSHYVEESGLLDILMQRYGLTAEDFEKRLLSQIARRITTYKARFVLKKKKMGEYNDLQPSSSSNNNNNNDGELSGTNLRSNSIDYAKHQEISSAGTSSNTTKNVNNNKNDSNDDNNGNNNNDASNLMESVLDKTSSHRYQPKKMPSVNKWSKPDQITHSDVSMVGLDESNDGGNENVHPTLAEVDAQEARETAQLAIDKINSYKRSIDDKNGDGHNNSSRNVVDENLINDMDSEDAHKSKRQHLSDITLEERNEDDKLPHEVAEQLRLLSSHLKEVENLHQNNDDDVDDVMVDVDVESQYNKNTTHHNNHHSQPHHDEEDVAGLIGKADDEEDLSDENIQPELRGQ
# Assay: PBM E-score (8-mer binding enrichment) (E-score (-0.5 to 0.5)); higher = stronger / more preferred TF binding
# Conditions: protein concentration: 200 nM; construct: GST-full length
# Summary of the method: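 Yeast transcription factors, full-length or as DNA-binding domains, were expressed with a GST tag using PURExpress in vitro transcription/translation. At about 100-200 nM they were applied to universal all-10-mer Agilent arrays, double-stranded by primer extension on fresh or once-stripped slides. Fluorescent anti-GST detected bound protein, and masliner normalised the scans. E-scores for ungapped eight-base words, pooled with reverse complements, came from the Universal PBM Analysis Suite.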
row,Sequence,PBM E-score
1,GGACGAAC,0.323
2,GACGTAGA,0.0745
3,TATGATCA,0.309
4,ATTATACA,0.0365
5,CAGACGAC,0.191
6,GATTGGGA,-0.197
7,CTGGGCAA,-0.172
8,CCTTAAGC,-0.123
9,CGTATAAA,0.417
10,ATCCCGTA,0.215
11,AGACCGAC,-0.00992
12,TTCACGAA,0.267
13,CCACGACA,0.0558
14,CCGGGCCG,-0.129
15,ATCATGAT,0.416
16,GCCATCAC,-0.121
17,ACGTACGA,0.335
18,GAATTGGA,-0.016
19,ATCACCAT,0.254
20,ACGCAGCG,-0.162
21,AGTGGTTA,0.0354
22,ACGTCTAG,0.167
23,CTATACGA,0.327
24,CAGTAATG,-0.0287
25,ATTCTATC,0.127

row,Sequence,PBM E-score
1,ACGAAAAG,0.218
2,ATCCCCGC,-0.211
3,GATGATGA,0.223
4,ATCGTCAG,0.154
5,CGCGCCTC,-0.14
6,ATCATTAG,0.279
7,CCACCTAC,-0.011
8,GTCGTGCA,0.374
9,GTCGACGA,0.26
10,ATGATCAG,0.269
11,ACGAACGC,0.214
12,ACGTACTA,0.188
13,CTACGTGC,-0.0934
14,TACCAGTA,0.0685
15,GCGTTCAA,-0.0872
16,ATCATGAG,0.238
17,CCGAGTTA,0.0322
18,ATGATCTC,0.296
19,AGGCTCTG,-0.089
20,AAAAGTTA,0.151
21,CATTAGTC,-0.14
22,TAATATTA,0.361
23,ACCTCACC,-0.0217
24,AATGCCAG,-0.155
25,CTCACCAG,-0.101

row,Sequence,PBM E-score
1,AAAGATCA,0.164
2,AAAACGAA,0.167
3,CGACGTAC,0.322
4,ATGTCGGG,0.0062
5,CTGCTGGC,-0.25
6,ACCGACAA,0.115
7,TGCGTACA,0.0613
8,TATTGACA,-0.0437
9,ATCATTTC,0.312
10,ACACGACT,0.0619
11,CCATATCA,0.163
12,GGGTAGAA,-0.0486
13,TCTCTGCA,0.0379
14,ATCTATTC,0.114
15,GGATCACA,0.00896
16,AAAGCCTT,-0.219
17,GCTGTCAC,0.197
18,GCCGTTGA,0.173
19,CGTCGTTC,0.313
20,CGAGTGAA,-0.14
21,GGTGACAA,0.423
22,ACGAAAAC,0.316
23,AACGCAAC,0.0366
24,GCCACTTA,-0.0218
25,CATCGTGC,0.314

row,Sequence,PBM E-score
1,AGACGACC,0.0722
2,ATTAGCGA,0.136
3,CTAAGCGC,-0.121
4,CACACGAA,0.341
5,AACCTGGC,-0.112
6,CATCCTCC,-0.127
7,ACACCCGT,-0.04
8,AACGGACC,-0.168
9,ATACCGAA,0.189
10,CTTCGTAC,0.414
11,TTCATAAA,0.0402
12,CGAACAGC,-0.165
13,AGCTGCTC,-0.148
14,GCTGGAGA,-0.0857
15,CACGGCGA,0.305
16,TTAGCCAA,-0.00286
17,AGTATATA,0.31
18,TCGAAAAA,0.157
19,CGAATGAC,0.312
20,TATGGGCA,-0.0697
21,AATGTCGT,0.302
22,CGATAATA,0.326
23,ACCGTTTG,0.103
24,ATGATACG,0.305
25,GTCTGCAC,-0.061

row,Sequence,PBM E-score
1,GAAACTTC,0.0521
2,CTTACGTA,0.212
3,CTTCTTTA,0.12
4,AATGTACG,0.192
5,AATTATCA,0.34
6,ACCGTGCT,0.139
7,AAACTCGC,-0.0402
8,ACGGCGCG,0.324
9,CGACGCGA,-0.0138
10,CAGGATGA,0.197
11,AGCGATAT,0.352
12,AATATCGG,0.187
13,GAGTGCCA,-0.212
14,ATCATAAG,0.105
15,CATAGAAA,0.105
16,CAAAATCA,0.173
17,AGGTCACT,0.304
18,CGTCGTCA,0.24
19,GCGTCGGA,-0.111
20,AACGACGA,0.346
21,CAGAGGAA,-0.148
22,CATAAGTC,-0.00466
23,GGTTGGAA,-0.166
24,AGATGATA,0.364
25,CTTAGCGC,0.117

row,Sequence,PBM E-score
1,ACATATCG,0.118
2,ACCGTGCA,0.315
3,CATGATGC,0.123
4,CAACGTAA,-0.0145
5,AGTGTTCA,-0.11
6,TACCAAAA,0.0276
7,AGACGTTG,0.109
8,AATGACAC,0.227
9,GAGGTATC,0.047
10,ACTGATGA,0.19
11,GGTATAAC,0.0343
12,ATCATTTA,0.305
13,ATGGGGAA,-0.104
14,CCCAAAAG,-0.135
15,ACTCCACC,0.032
16,AGAATGTC,0.188
17,ACGCACGA,0.389
18,ATCGTTGA,0.208
19,AACCGGGG,-0.212
20,ACTTATCA,0.231
21,CGGCGCCC,-0.143
22,TCGTGCAA,0.361
23,GCGTATAA,0.154
24,TTCGTCAA,0.151
25,GCGACAAA,0.215

row,Sequence,PBM E-score
1,CCGGGTGA,0.12
2,AACGTGAA,0.057
3,CGTCGTAG,0.192
4,CAGTGACC,0.132
5,CTTGCATA,0.0552
6,AAGAACAT,0.157
7,CCCGTACC,0.182
8,CTGTCGCC,-0.202
9,GATCGTCA,0.277
10,GCGTACGA,0.317
11,ATCATCGA,0.175
12,ATCATACA,0.236
13,ATAGATAC,-0.0386
14,ACGCGCCT,-0.0785
15,ACGATAAT,0.303
16,AGCGGTAC,-0.161
17,GTCATTAA,0.385
18,CGTCATTA,0.327
19,ATGACATG,0.358
20,GCGTCGAA,0.0222
21,CGGTGACG,0.235
22,ACAGAATC,-0.0766
23,TCATGGGA,-0.042
24,GCTACAGA,-0.126
25,ACTCATCC,0.227
